Here are results for five compounds from PubChem BioAssay.

Activity calls are given as the source filed them.

One test deals with Albumin (Bos taurus) (UniProt P02769). The test is described as follows: bovine serum albumin binders on microarray, profiling panel, artefact control for SMM control protein annotation, biochemical, small-molecule microarray, Alexa647 label, 635/667 nm fluorescence (AID 1118).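 Note: score merges 667 nm emission intensity and signal-to-noise per printed compound spot.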 Conditions: BSA-A647 binding, fluorescence 635 nm, higher = more signal.
Albumin (Bos taurus), sequence (P02769 whole entry, looked up): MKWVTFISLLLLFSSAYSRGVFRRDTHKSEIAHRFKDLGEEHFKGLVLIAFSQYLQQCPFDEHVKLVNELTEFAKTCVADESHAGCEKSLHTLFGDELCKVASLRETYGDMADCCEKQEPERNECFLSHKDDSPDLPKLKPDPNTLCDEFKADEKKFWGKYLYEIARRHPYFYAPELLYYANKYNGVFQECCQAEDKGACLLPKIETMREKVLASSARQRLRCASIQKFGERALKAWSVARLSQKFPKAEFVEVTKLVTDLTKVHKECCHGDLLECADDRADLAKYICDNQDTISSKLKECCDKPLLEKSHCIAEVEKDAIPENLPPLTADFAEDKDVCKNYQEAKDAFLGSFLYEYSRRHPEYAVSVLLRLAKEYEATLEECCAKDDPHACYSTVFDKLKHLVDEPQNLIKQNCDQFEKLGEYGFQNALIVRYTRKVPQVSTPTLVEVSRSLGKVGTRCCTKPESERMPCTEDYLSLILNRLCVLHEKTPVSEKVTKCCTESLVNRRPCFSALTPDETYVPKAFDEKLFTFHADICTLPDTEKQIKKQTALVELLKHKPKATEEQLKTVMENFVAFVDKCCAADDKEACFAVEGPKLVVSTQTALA
Test [1] in a line: small-molecule microarray binders of probe aXIP, primary screen, biochemical, NeuroSMM set, 635/667 nm fluorescence (AID 1119).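 Note: probe is the protein aXip251-270 applied at 1 µg/mL to compound-printed slides; binding of probe to printed compounds measured as 667 nm fluorescence plus signal to noise.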 Conditions: higher = more signal, called active from +8 up or from −8 down.
The nature of test [2]: small-molecule binders of probe aNOTCH3, primary screen, biochemical, small-molecule microarray, 635/667 nm fluorescence (AID 1120).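 Note: probe is a biotin-tagged antibody raised against NOTCH3 rather than NOTCH3 protein; score merges spot fluorescence near 667 nm with spot signal to noise.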 Conditions: higher = more signal.
The nature of test [3]: small-molecule binders of probe aNOTCH2, primary screen, biochemical, small-molecule microarray, 635/667 nm fluorescence (AID 1121).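 Note: score merges feature fluorescence read at 667 nm with its signal to noise.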 The note with it: higher = more signal.
In test [4] the target is Carbonic anhydrase 2 (Homo sapiens) (UniProt P00918). The experiment in a line: CAII small-molecule binders, profiling panel, biochemical, small-molecule microarray, Alexa647-labelled CAII (AID 1122). Conditions: CAII-A647 binding fluorescence, higher = more signal.
Test [5] can be described thus: COS7 lysate on small-molecule microarray, probe aHis, 635 nm (AID 1123).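 Note: z-score combines 667nm fluorescence intensity with signal-to-noise per printed compound spot.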 Conditions: COS7 cell lysate, fluorescence, higher = more signal.
Test [6] is described as follows: compound binding in COS7 lysate, probe aLAP1, primary screen, cell lysate, small-molecule microarray (AID 1124).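 Note: lysate comes from COS7 cells expressing LAP1 and is applied at 0.3 µg/mL; score merges spot fluorescence near 667 nm with signal-to-noise over triplicate slides.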 Conditions: probe aLAP1, fluorescence, higher = more signal.
The next test has as its system Sam68 (KHDRBS1). The experiment in a line: Sam68 small-molecule binders, primary screen, biochemical, small-molecule microarray, 635 nm fluorescence (AID 1125).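 Note: score merges 667 nm channel intensity with signal to noise over triplicate slides.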 The note with it: small-molecule microarray binding, higher = more signal.
Test [7] has as its system Chordin-like protein 2 (CHRDL2). The experiment in a line: CHRDL2 small-molecule binders, primary screen, biochemical, small-molecule microarray, 635 nm fluorescence (AID 1126).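 Note: printed compound slides probed with Chrdl2 protein at 4 µg/mL for 1 h at 4 C; score merges 667 nm emission intensity with signal to noise over three replicate slides.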 The note with it: small-molecule microarray binding, fluorescence 635 nm; higher = more signal.
The target in test [8] is Concanavalin-A (Canavalia ensiformis) (UniProt P02866). The experiment in a line: ConA small-molecule binders, primary screen, artefact control for SMM control protein annotation, biochemical, small-molecule microarray, Alexa647 label, 635 nm (AID 1127).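 Note: z combines 667 nm emission intensity with signal-to-noise across three replicate slides.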 Conditions: ConA-A647 binding fluorescence, higher = more signal.
Concanavalin-A (Canavalia ensiformis), sequence (P02866 whole entry, looked up): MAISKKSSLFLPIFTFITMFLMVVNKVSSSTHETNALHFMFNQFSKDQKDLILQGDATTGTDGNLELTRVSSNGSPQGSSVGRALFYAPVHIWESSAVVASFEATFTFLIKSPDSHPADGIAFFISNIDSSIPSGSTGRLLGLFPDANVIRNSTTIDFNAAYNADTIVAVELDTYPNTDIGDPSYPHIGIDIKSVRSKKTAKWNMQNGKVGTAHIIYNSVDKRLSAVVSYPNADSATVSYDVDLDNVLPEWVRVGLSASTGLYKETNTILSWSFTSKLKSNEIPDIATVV
Test [9] can be described thus: anti-His antibody binders, primary screen, artefact control for SMM control protein annotation, biochemical, small-molecule microarray, 635 nm fluorescence (AID 1128).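 Note: score merges feature fluorescence with signal-to-noise for each printed compound spot.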 Conditions: anti-His Alexa647 antibody binding, higher = more signal.
Test [10] has as its system Human papillomavirus type 1a E7 protein (residues 1-88). The experiment in a line: HPV1a E7 small-molecule binders, primary screen, biochemical, small-molecule microarray, residues 1-88, 635 nm (AID 1129). Conditions: small-molecule microarray binding, fluorescence 635 nm; higher = more signal.
For test [11], the target named is Focal adhesion kinase 1 (Homo sapiens) (UniProt Q05397). The experiment in a line: small-molecule microarray binders of FAK, primary screen, biochemical, 635/667 nm fluorescence, BSA, DTT (AID 1130).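 Note: composite of spot emission at 667 nm and signal to noise over triplicate slides.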 Conditions: PTK2 binding, 635 nm fluorescence, higher = more signal.
Focal adhesion kinase 1 (Homo sapiens), sequence (Q05397 whole entry, looked up): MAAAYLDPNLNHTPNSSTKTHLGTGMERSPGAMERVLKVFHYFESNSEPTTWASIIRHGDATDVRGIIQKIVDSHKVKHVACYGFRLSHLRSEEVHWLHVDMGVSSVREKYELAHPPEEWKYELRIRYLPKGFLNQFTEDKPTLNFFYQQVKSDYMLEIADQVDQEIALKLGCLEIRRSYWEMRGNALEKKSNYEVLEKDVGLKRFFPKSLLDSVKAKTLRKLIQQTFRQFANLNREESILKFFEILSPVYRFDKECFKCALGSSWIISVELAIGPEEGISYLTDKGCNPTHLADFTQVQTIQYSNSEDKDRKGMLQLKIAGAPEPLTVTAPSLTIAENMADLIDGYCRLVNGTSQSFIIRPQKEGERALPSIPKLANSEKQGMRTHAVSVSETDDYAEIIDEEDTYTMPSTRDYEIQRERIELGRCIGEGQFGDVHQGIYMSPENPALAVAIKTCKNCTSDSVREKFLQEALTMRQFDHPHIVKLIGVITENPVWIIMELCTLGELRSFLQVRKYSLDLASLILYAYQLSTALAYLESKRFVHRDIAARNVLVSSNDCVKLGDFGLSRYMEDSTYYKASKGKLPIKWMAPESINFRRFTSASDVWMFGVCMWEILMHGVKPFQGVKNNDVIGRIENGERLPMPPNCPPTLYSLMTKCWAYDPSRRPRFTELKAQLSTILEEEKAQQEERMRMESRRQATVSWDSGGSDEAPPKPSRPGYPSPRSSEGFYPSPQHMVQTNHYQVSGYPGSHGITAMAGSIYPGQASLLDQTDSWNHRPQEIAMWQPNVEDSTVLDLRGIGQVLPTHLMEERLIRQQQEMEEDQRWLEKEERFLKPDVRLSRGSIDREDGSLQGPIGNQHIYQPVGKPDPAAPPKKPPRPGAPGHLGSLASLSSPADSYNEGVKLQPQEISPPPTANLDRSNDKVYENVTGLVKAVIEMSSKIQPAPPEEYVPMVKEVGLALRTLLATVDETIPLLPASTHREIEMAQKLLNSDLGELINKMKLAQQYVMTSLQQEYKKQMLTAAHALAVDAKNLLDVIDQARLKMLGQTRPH
Test [12] has as its system Fibrinogen (Alexa647-labelled). The test is described as follows: fibrinogen binders on compound microarrays, profiling panel, artefact control for SMM control-protein annotation, biochemical, small-molecule microarray, 635/667 nm fluorescence (AID 1131).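 Note: z-score merges 667 nm fluorescence with per-spot signal-to-noise over triplicate slides.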 The note with it: fibrinogen-A647 binding fluorescence, higher = more signal.
Test [13] concerns the target Follistatin (Homo sapiens) (UniProt P19883). The test is described as follows: follistatin binders on small-molecule microarrays, primary screen, biochemical, small-molecule microarray, 635/667 nm fluorescence (AID 1132). Conditions: FST binding, 635 nm fluorescence, higher = more signal.
Test [14] deals with Fibroblast growth factor 2 (Homo sapiens) (UniProt P09038). The test is described as follows: FGF2 binders on small-molecule microarrays, primary screen, biochemical, small-molecule microarray, 635/667 nm fluorescence (AID 1133). Conditions: small-molecule microarray binding, FGF2, fluorescence 635/667; higher = more signal.
Fibroblast growth factor 2 (Homo sapiens), sequence (P09038 whole entry, looked up): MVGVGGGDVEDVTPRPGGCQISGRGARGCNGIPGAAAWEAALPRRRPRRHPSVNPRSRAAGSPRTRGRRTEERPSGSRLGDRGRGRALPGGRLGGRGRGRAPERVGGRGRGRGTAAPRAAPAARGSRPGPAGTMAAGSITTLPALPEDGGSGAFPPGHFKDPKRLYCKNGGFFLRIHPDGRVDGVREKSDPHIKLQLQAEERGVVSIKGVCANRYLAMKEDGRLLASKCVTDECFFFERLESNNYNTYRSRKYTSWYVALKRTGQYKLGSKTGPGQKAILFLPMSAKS
Test [15] is described as follows: mitochondrial membrane potential change in A549 cells, profiling panel, cell-based, JC-1 fluorescence, basal, 24 h, 100 nL (AID 1138).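 Note: A549 lung adenocarcinoma cells under basal conditions with no added stimulus; test concentration not given here.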 Conditions: higher = more signal.
The next test has as its system Lefty1. The experiment in a line: Lefty1 binders on small-molecule microarrays, primary screen, biochemical, small-molecule microarray, 635/667 nm fluorescence (AID 1139). Conditions: small-molecule microarray binding, fluorescence 635/667; higher = more signal.
In test [16] the test system is wheat germ agglutinin (Triticum aestivum), Alexa647-labelled. The experiment in a line: wheat germ agglutinin binders on compound microarrays, profiling panel, artefact control for SMM control-protein annotation, biochemical, small-molecule microarray, 635/667 nm fluorescence (AID 1140).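 Note: score merges 667 nm feature emission with signal to noise over triplicate slides.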 Conditions: WGA-A647 binding, 635 nm fluorescence, higher = more signal.
In test [17] the target is Luciferin 4-monooxygenase (Photinus pyralis) (UniProt P08659). The experiment in a line: firefly luciferase enzyme inhibitors, primary screen, biochemical, luminescence, purified enzyme, 2006 set (AID 1141).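 Note: cell-free assay with purified firefly luciferase at 100 ng per well in PBS; test concentration not given here.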 Conditions: SteadyGlo luminescence, 30 min, higher = more signal, called active from +8 up or from −8 down.
Luciferin 4-monooxygenase (Photinus pyralis), sequence (P08659 whole entry, looked up): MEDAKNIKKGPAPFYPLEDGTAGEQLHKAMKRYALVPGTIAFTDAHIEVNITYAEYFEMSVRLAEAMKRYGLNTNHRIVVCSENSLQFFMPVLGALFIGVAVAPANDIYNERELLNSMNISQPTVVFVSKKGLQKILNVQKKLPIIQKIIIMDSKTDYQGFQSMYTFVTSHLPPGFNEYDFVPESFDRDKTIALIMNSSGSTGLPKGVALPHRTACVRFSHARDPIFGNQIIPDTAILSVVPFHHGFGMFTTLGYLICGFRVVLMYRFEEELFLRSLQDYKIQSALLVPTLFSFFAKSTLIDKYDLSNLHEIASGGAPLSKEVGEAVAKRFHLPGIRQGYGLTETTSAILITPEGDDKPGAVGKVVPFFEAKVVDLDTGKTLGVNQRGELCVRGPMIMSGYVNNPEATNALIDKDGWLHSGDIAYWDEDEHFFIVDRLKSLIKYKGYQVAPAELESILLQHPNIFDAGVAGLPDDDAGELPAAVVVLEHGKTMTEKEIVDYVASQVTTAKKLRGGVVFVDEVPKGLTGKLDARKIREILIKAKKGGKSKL

Follistatin (Homo sapiens), sequence (P19883 whole entry, looked up): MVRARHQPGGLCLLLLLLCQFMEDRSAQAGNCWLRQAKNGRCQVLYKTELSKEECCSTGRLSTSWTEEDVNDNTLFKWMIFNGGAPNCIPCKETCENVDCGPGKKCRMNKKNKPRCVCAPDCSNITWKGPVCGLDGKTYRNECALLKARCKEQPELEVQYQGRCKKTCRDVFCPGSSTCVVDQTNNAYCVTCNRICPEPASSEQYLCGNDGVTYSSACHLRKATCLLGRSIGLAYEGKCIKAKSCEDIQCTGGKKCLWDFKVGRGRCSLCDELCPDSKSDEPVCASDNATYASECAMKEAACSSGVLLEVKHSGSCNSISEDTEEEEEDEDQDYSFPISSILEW

On to `CC(=O)OC[C@H]1O[C@H](CCON=C(C)C)C=C[C@@H]1OC(C)=O`, for which the composite z-score in the test with Albumin (Bos taurus) is 0.123; in test [2], -0.0362; in [3] it was -0.0651; in [4], -0.177; in [5], -0.308; in test [6] it was -0.0375. In addition, the composite z-score with Sam68 (KHDRBS1) is -0.406; in test [7], 0.445; in test [8] it was 0.186; in [9], 1.56; in test [10], -0.33; in test [11] it was 0.115. Moreover, the composite z-score was 0.0586 in test [12]; 0.521 in [13]; 0.247 in test [14]; 0.377 in the test on Lefty1; -0.178 in test [16]. Besides, in [1], the composite Z-score was -0.0706 (inactive). The z-score in test [15] was 0.0315; in test [17], 0.654 (inactive).
Take `CCN1C(=O)[C@H]2[C@H]3[C@H](O)[C@H](O)CC(=NOCC(C)C)[C@H]3CC[C@H]2C1=O`: the composite z-score was -0.369 with Albumin (Bos taurus); 0.108 in test [2]; -0.204 in [3]; -0.15 in test [4]; -0.302 in [5]; 0.0041 in [6]. Further, the composite z-score is 0.0597 in the test with Sam68 (KHDRBS1); 0.843 in test [7]; -0.238 in [8]; 0.341 in test [9]; 0.551 in [10]; -0.0956 in [11]. The composite z-score was -0.326 in test [12]; 0.818 in test [13]; 0.4 in test [14]; 0.717 in the test on Lefty1; -0.312 in test [16]. Moreover, in test [1], the composite Z-score is -0.14 (inactive). Further, the z-score in [15] is -0.087; in test [17], 0.404 (inactive).
`CCOC(=O)[C@H](CC(C)C)NC(=O)CCC1CC(OC(=O)NCc2ccc3c(c2)OCO3)CC2(CCCC(COC(=O)NCCC(C)C)O2)O1` (stereo not given in full): the composite z-score in the test with Albumin (Bos taurus) is 0.42; in test [2], -0.0555; in test [3], -0.112; in test [4] it was 0.515; in test [5], 0.298; in [6], 0.0199. Further, the composite z-score is -0.557 in the test with Sam68 (KHDRBS1); -0.085 in test [7]; -0.746 in test [8]; 0.348 in test [9]; -0.438 in test [10]; 0.0454 in test [11]. Also, the composite z-score is -0.27 in test [12]; -0.14 in [13]; 0.279 in test [14]; 0.172 in the test with Lefty1; 0.182 in [16]. Moreover, in test [1], the composite Z-score was 0.231 (inactive). Also, the z-score is 0.471 in test [15] and 0.537 (inactive) in [17].
`COc1ccc(O[C@H]2C=C[C@@H](c3ccccc3)O[C@@H]2COC(=O)CCC(C)=NOC[C@@H](O)COCc2ccco2)cc1`: the composite z-score is 0.214 with Albumin (Bos taurus); -0.919 in test [2]; -0.271 in test [3]; -0.888 in test [4]; -1.8 in test [5]; -0.875 in test [6]. Moreover, the composite z-score in the test on Sam68 (KHDRBS1) is -0.875; in [7], -3.04; in test [8] it was -2.57; in test [9] it was 0.614; in [10] it was -0.99; in test [11], -0.814. In addition, the composite z-score was -3.44 in test [12]; -2.77 in test [13]; -2.63 in test [14]; -1.58 in the test with Lefty1; -0.674 in [16]. Besides, the composite Z-score in [1] was -0.22 (inactive). Moreover, the z-score in test [15] was -0.424; in test [17], -0.49 (inactive).
As for `CC(C)[C@H](NC(=O)OC(C)(C)C)[C@@H](O)CC(=O)C(C)(C)C`, the composite z-score was -0.269 in the test with Albumin (Bos taurus); -0.178 in test [2]; -0.152 in test [3]; -0.163 in test [4]; 0.163 in test [5]; -0.0769 in test [6]. Besides, the composite z-score in the test with Sam68 (KHDRBS1) is -0.0938; in [7], 0.591; in test [8] it was 0.188; in test [9] it was -0.007; in test [10], -0.195; in test [11] it was -0.402. Besides, the composite z-score in [12] was 0.0622; in test [13] it was 0.359; in [14], 0.516; with Lefty1 it was 0.627; in test [16] it was -0.0466. In test [1], the composite Z-score was -0.382 (inactive). In addition, the z-score in test [15] was 0.109; in test [17], 0.0879 (inactive).
